# Records with an inconclusive call do not appear. Activity calls are given as the source filed them. Calls follow the shape of the dose curve; as a rule, active = well fitted cell-killing curve with a large enough effect in the repeat runs; inconclusive = weak or mixed curves, or effect the other way; inactive = no such curve, though single readings can be large or run the other way.
# Test: qHTS assay to identify small molecule agonists of the farnesoid-X-receptor (FXR) signaling pathway - cell viability counter screen (AID 743218); also: nearly all actives have a fitted effect of over 45% in size
# Conditions: FXR-bla HEK293T viability, CellTiter-Glo luminescence, 16 h; series mostly up to 62.6 µM; viability change, negative = cytotoxic: at the top concentration
# Source text: U.S. Tox21 Program National Center for Advancing Translational Sciences [NCATS] NIH Chemical Genomics Center [NCGC] U.S. Environmental Protection Agency [EPA] National Institutes of Environmental Health Sciences [NIEHS] National Toxicology Program [NTP] U.S. Food and Drug Administration [FDA] Tox21 Assay Overview: The farnesoid-X-receptor (FXR), a nuclear hormone receptor, is highly expressed in liver, intestine, kidney and adrenal cortex. Natural ligands of FXR are the bile acids (Cholic acid, Chenodeoxy cholic acid etc). FXR is an important regulator of diverse metabolic pathways, including the bile acid homeostasis, lipid and glucose metabolisms. FXR regulates the expression of target genes by binding either as a monomer or as a heterodimer with the retinoid X receptor (RXR). Numerous studies have reported that FXR exerts protective function during cholestasis, diabetes, liver regeneration, and cancer. To identify compounds that activate FXR signaling, GeneBLAzer FXR-UAS-bla HEK 293T cell line (Invitrogen, Carlsbad, CA) containing a beta-lactamase reporter gene under the control of a UAS response element was used to screen the Tox21 10K compound library. The cytotoxicity of the Tox21 compound library against the FXR-bla cell line was tested in parallel by measuring the cell viability using CellTiter-Glo assay in the same wells.
# Tox21 Assay Protocol Summary: FXR-bla cells were dispensed at 5000 cells/5uL/well in 1536-well black wall/clear bottom plates using a Multidrop Combi (Thermo Fisher Scientific, Waltham, MA) dispenser. After the assay plates were incubated at 37 C and 5% CO2 for 5 h, 23 nL of compounds dissolved in DMSO, positive controls or DMSO only was transferred to the assay plate by a Pintool station (Kalypsys, San Diego, CA). The assay plates were incubated at 37C for 16 h. After 1 uL of LiveBLAzerTM B/G FRET substrate was added using a Bioraptr Flying Reagent Dispenser (FRD) workstation (Beckman Coulter, Indianapolis, IN), the plates were incubated at room temperature for 2 h, and fluorescence intensity was measured by an Envision plate reader (PerkinElmer, Shelton, CT). For cell viability readout that measures cytotoxicity, 4uL/well of CellTiter-Glo reagent was added into the assay plates using a Bioraptr FRD. After 30 min incubation at room temperature, the luminescence intensity in the plates was measured using a ViewLux plate reader (PerkinElmer).
# % is scaled to controls: 0 for no effect and ±100 for the full control effect.
row,SMILES,"viability change, negative = cytotoxic"
1,CC1(C)OC[C@@H](COC(=O)CCc2ccc(OC[C@@H](O)CNCCNC(=O)N3CCOCC3)cc2)O1,5.88% (inactive)
2,CNC(=O)Nc1ccc(Cl)c(Cl)c1,-13.6% (inactive)
3,CCC1C(=O)OCC1Cc1cncn1C (stereo not given),7.43% (inactive)
4,Cc1ccc(-c2ncc(Cl)cc2-c2ccc(S(C)(=O)=O)cc2)cn1,1.91% (inactive)
5,NCCCC(N)(C(=O)O)C(F)F (stereo not given),24.2% (inactive)
6,CC[N+](C)(CC)CCOC(=O)C1c2ccccc2Oc2ccccc21,12.2% (inactive)
7,C[N+]1(C)[C@@H]2CC(OC(=O)[C@H](CO)c3ccccc3)C[C@H]1[C@@H]1O[C@@H]12 (stereo not given in full),27.8% (inactive)
8,Cc1nc2ccc(CN(C)c3ccc(C(=O)N[C@@H](CCC(=O)O)C(=O)O)s3)cc2c(=O)[nH]1,3.61% (inactive)
9,CC(C)(C)C(=O)c1ccccc1,10.7% (inactive)
10,CCO[Si](OCC)(OCC)c1ccccc1,-3.59% (inactive)
11,CCN1C=CN(C)C1C (stereo not given),0% [at 81.1 µM] (inactive)
12,COc1cccc(OC)c1C(=O)N[C@@H]1C(=O)N2[C@@H]1SC(C)(C)[C@@H]2C(=O)O,-0.416% (inactive)
13,CCN(Cc1ccccc1)c1ccccc1,20.1% (inactive)
14,N[C@H](C(=O)O)[C@@H](O)c1ccc(O)c(O)c1,-3.07% (inactive)
15,CCCCOCCOC(=O)CCCCCCCCC(=O)OCCOCCCC,9.49% (inactive)
16,CCCCc1ccc2c(n1)[C@@H](c1ccc(OC)cc1C[C@H](C)C(=O)O)[C@H](C(=O)O)[C@H]2c1ccc2c(c1)OCO2,4.94% (inactive)
17,O=[N+]([O-])c1ccc(/C=N\O)o1,1.85% (inactive)
18,O=S(=O)(O)c1cccc2c(S(=O)(=O)O)cccc12,1.47% (inactive)
19,O=C1NC(=O)C2CC=CCC12 (stereo not given),-5.51% (inactive)
20,CC1(C)[C@@H]2CC[C@@]1(C)[C@H](O)C2,2.42% (inactive)

row,SMILES,"viability change, negative = cytotoxic"
1,CCN[C@H]1C[C@H](C)S(=O)(=O)c2sc(S(N)(=O)=O)cc21,11.6% (inactive)
2,COc1ccccc1OCC1CNC(=O)O1 (stereo not given),3.36% (inactive)
3,CCC(C(=O)NC(=O)NC(C)=O)c1ccccc1 (stereo not given),21.7% (inactive)
4,O=C(O)CCSCCC(=O)O,-13.5% (inactive)
5,CCOC(=O)c1cnc2c(cnn2CC)c1NN=C(C)C,-2.26% (inactive)
6,CC(=O)N1C[C@H](O)C[C@H]1C(=O)O,-15.4% (inactive)
7,O=[N+]([O-])c1cncn1CCN1CCOCC1,17% (inactive)
8,CN1CCC(=C2c3ccccc3CCc3cccnc32)CC1,0.954% (inactive)
9,CCCC(=O)O[C@]1(C(=O)CC)CC[C@H]2[C@@H]3CCC4=CC(=O)CC[C@]4(C)[C@H]3[C@@H](O)C[C@@]21C,-8.87% (inactive)
10,CCCCN(CCC(=O)OCC)C(C)=O,8.58% (inactive)
11,C=C(C)C(=O)OCC(O)CO (stereo not given),21.4% (inactive)
12,C=CC(=O)OCCCl,-19.7% [at 81.1 µM] (inactive)
13,O=C1c2ccccc2C(=O)c2cc(O)ccc21,-12.3% (inactive)
14,CO[Si](C)(OC)c1ccccc1,0.0355% (inactive)
15,Cc1ccc(C(=O)c2ccc(CC(=O)O)n2C)cc1,0.779% (inactive)
16,Cc1coc2ccccc2c1=O,0.406% (inactive)
17,CCC(C)(CCCC(C)C)OC(C)=O (stereo not given),1.34% (inactive)
18,O=S(=O)(O)c1cc(O)c(O)c(S(=O)(=O)O)c1,44.2% (inactive)
19,CC1=NN(c2cc(S(=O)(=O)O)ccc2Cl)C(=O)C1N=Nc1ccccc1 (stereo not given),-2.17% (inactive)
20,Nc1ccn([C@@H]2O[C@H](CO)[C@@H](O)C2(F)F)c(=O)n1,0.177% (inactive)

# Source: PubChem BioAssay (Tox21)
